# PubChem BioAssay AID1508600 (Functional Genomics Laboratory (NCATS/FGL), 2020)
# About 3,700 (7%) of roughly 53,000 sequences were called active. The entries come from a sample that favours actives as a whole. Values without a mark were called inactive.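 The calls were made as follows: active = gene knockdowns whose robust z-score for IL-1 alpha signal is at least 2 or at most -2, so actives lie on both sides; inactive = the rest.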
# Test: Components of the Cytosolic LPS Sensing Pathway: Gene Identification via Genome-wide siRNA Screen;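 also: robust z of the log signal after scaling to non-targeting control siRNA wells of the plate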
# Conditions: RAW264.7 macrophages, IL-1a HTRF, actives lie on both sides, screened at 100 nM (by protocol), cells primed 5 h with Pam3CSK4 first
# Method in brief: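 RAW264.7 mouse macrophages reverse-transfected with single siRNAs (100 nM final) for 48h, primed with Pam3CSK4 for 5 hours, then transfected with LipidA for 24 hour. Supernatant IL-1a read by HTRF; values normalized to negative-control median, log-transformed robust z-scores.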
row,Sequence,z-score
1,GCCCAAACUCAAGCAAGUCTT against Trpm3,2.37 (active)
2,GGAAGUGGAACAGGACGUATT against Caps2,-1.17
3,GGAUUUAUCCUGGUGACUUTT against Cox20,2.49 (active)
4,GGAACGAAUUUUAGAUGCATT against Rbbp8,1.14
5,GGCAAGCACACAAUGAUGCTT against Plin5,-0.0222
6,GGAAAGUUCCCAUGUUCUCTT against Mgat4f,1.33
7,GGACCGCGUUCAAGAAGAATT against Cyp2c37,2.17 (active)
8,GGAAAUAUGUGUCCGCACUTT against Mfap2,-0.0699
9,GGUAUGAUGGGAAAUUUUUTT against Tmod2,1.07
10,CCCUCUGAACUAUAUGACUTT against Olfr700,-1.09
11,GGUUGGAUACUCGUCUUCATT against Olfr421-ps1,1.16
12,GGAGCACAAUUCAAAUUCATT against Zbtb6,2.06 (active)
13,CCUAUUGAGUCAUCCAUCGTT against Utp25,-0.586
14,CCUGCACACCAAGUAUCUGTT against Ccl6,-0.252
15,GGAUCCGUGCUGAAGUUUUTT against Cep20,-0.338
16,GGAGAAAGUCAAGACCCUCTT against Jund,0.473
17,GGAACCAUCUUCAACCAACTT against Eme1,-1.44
18,CCAUAUGGUAACCAAACCGTT against Ldb1,-0.896
19,GCGGCGAUACUUCUACUUGTT against Grk2,-0.584
20,GGAAUGAGGUUUGUAGACUTT against Arsg,-0.765
21,GGAUUUCAUUCCAAACAUGTT against Hbs1l,-0.161
22,GGAAAGGCUCAAUGAGAGCTT against Nipa2,-3.3 (active)

row,Sequence,z-score
1,GGUUUAGGUUUCAUAAUCCTT against Ostc,-0.338
2,GUGAUGUCACUAAUGCCAATT against Cd99,0.628
3,GGAAGAUGAUGUUUUAGGUTT against Pde7a,0.271
4,CCUGAUCUAAUCCUAAAUGTT against Pgr,-0.171
5,GGACUCACAGAAAUUUCCATT against Slc36a1,-1.53
6,CCUAACCAUCGACUUCUUCTT against Wfs1,-0.189
7,GCAAAGGCCAAAUAUGAGGTT against Dbil5,-2.71 (active)
8,GCAGAUCUUGUGAUUAAUGTT against Ildr1,0.882
9,CCUGAAUUCAGUCUGUUUUTT against Depdc1b,-0.931
10,CGAAAACAAUUACGUCUAUTT against Rfwd3,1.15
11,CCCUACUCCUCAGAACUUATT against Tbc1d10a,-0.499
12,CCGCCGAUCUACUAGUGGUTT against Slc6a2,0.46
13,GGUUAAACUACAACAGUUGTT against Tmco5,1.04
14,CCCGUACAUUGAGUGCAAUTT against 6330403K07Rik,0.414
15,CCCAGGUGAGACCUUUACCTT against Fndc3b,-1.76
16,GCUUUUACCGUUACGUCUUTT against Uggt1,2.18 (active)
17,CGAGCAUUCACCGUACGUATT against Id4,0.0542
18,GCUACAUGAUGUUCAUACUTT against Srpx,0.38
19,GGACAAUUGGAAGAUUUGGTT against Ccdc88a,-1.23
20,AUCCAUUUUGUGCUAGGCATT against Cacfd1,0.473
21,GGAUGAACAACUCUAGGCCTT against Mafk,-0.736
22,GGCCGGUUAGCUAAUCAGATT against Armc10,2.03 (active)

row,Sequence,z-score
1,GGAACAGAAACAAGGUUUUTT against Zfand2a,0.962
2,GGACAAUCAGUACCUUAACTT against Tex9,-0.375
3,CGGCAUCCAGUCUCAGAUGTT against Coch,1.88
4,GGACAAAUCUUUGUUUAGCTT against Plscr3,-0.0965
5,GCUCCUACAGAGAAUAAGATT against Eny2,-1.7
6,GGGAGAUUAAUCAAGAACUTT against Ccnc,0.809
7,GGCAGCAGUUAUUGUGGAUTT against Ly6a,0.693
8,GCGAAAUCUUUGUCACUAATT against Sertad4,-0.201
9,GGACAUGACAUUUUUACGCTT against Cyp4f16,-1.26
10,CGACCACACAGGGAUAUACTT against Sectm1a,-0.169
11,GGAGUUUACUGAGUUUUAGTT against Prkaca,4.49 (active)
12,GGAGAGUAACAAUUAUGAATT against Pcdha9,0.983
13,GGUGCCAAUCCUUUGGACATT against 4930590J08Rik,3 (active)
14,GCUUUUGCCCGAUGGAUUUTT against Plpp3,0.136
15,GGACUGAAUCUUUAAAGGUTT against Nkx1-2,0.199
16,GGUCGUGCGAUCCACAGAUTT against Vangl2,-0.44
17,GGAUUACGCAGAUUCCAUUTT against Rab22a,-0.474
18,GCAACCUCUCCUCUCUAGATT against Olfr15,-1.11
19,CGACAAUCGACAAUCGUGCTT against Acta1,-0.817
20,GGAGUGAUUCAGUGAAAACTT against Iqcf3,-0.289
21,GGAGACUGUAGACUUAAAGTT against Rnf25,-1.24
22,GGGUCAUGAAACCUACCUUTT against Hikeshi,0.182

row,Sequence,z-score
1,GGAUCUUGAAGCCAAAUACTT against Ccdc127,2.56 (active)
2,GCAUCUCCCUUAUGUCUGUTT against Nubp2,2.12 (active)
3,GCGGUCAACUGGAAACUAATT against Dnaja3,0.735
4,CGAAACCAACAGUUAGAAGTT against Cby1,0.71
5,GGGAUUGGAAGAGAAAUGGTT against Hsd11b1,0.362
6,GGUGAUCACUCUCUCUGAATT against Olfr187,-0.975
7,CGUAAGUGGACGACGGUUCTT against Kcnd3,0.106
8,GGCUAGAAAACCUCUAUCUTT against Lrrc18,-2.11 (active)
9,CCGUGUUAGAGUUUUCGACTT against Top3b,1.2
10,GGUCCUCGGUUACAGAAACTT against Cnr2,-0.263
11,GCCUGCCUACGAGAUCAACTT against Mgp,-0.0804
12,GGAAGGACAAAGAAAGCCUTT against Fbxw4,-0.286
13,CCUACUUUGGACUCUUUCATT against Tnfsf12,-2.25 (active)
14,GCAUCUGGUAAAAGGAGCATT against Rpap1,0.956
15,GCGAUGAGACAGAUGUCGATT against Tcof1,-0.0757
16,GGAACAUCUACAUUGUGGCTT against Tspan14,0.402
17,GGUGGAAGAUGAGAAAGAGTT against Tmem139,-1.21
18,CCCACUGUGAAGAGAGGCATT against Xlr3c,-1.41
19,CCUUAUGUCCCUAAGGCUATT against Mbd3,-0.109
20,GGAGAAAGAGAAAAUCGCUTT against Csnk1g2,-0.736
21,GAGCAGAGGAUUGAUGCACTT against Nlrp4g,0.918
22,GGUAGCAAAUCCAACAAGATT against Slamf1,0.226

row,Sequence,z-score
1,GGACCCAAUAAAACUUCCGTT against Ttc36,1.13
2,GGAAAGGAAUGUUCAAAUUTT against Psmb8,2.02 (active)
3,GGUACCAGACCUCAUAGUUTT against Cep95,2.16 (active)
4,GCAUGUAUAACAGACCCAUTT against Tex47,0.928
5,GGUACAGCUUAUGGAUUAATT against Pdgfra,-0.193
6,GGAAAGACAAAGAACUCUATT against Ssu72,-0.535
7,GGCUAGUUUUCUCUUAAAUTT against Usp1,-3.12 (active)
8,GCCCAGUCAAGACUAUUCGTT against Csnk2b,1.58
9,GGGCACUGGAACAGAUUUUTT against Ccnh,4.27 (active)
10,GGACGGCAGAAAGCAUUUATT against Olfr317,0.693
11,GCUGAUUGAGCAUCCGAUGTT against Ggt1,2.78 (active)
12,GGAACAAGUGUCUGACAGUTT against Emc3,1.82
13,GGAUCCUCACCAAGAUUACTT against Mrps22,0.391
14,GGAUCUCGCUGGCAAUAAUTT against Gpr45,-0.222
15,GGAAUGUGGUUUCCUGUUATT against Fscn3,0.502
16,GGACAUUUAUCCCAUGACATT against Coro2b,0.814
17,GGUGGAUGAUAAUGUUCUUTT against Gcnt3,0.911
18,GCCGAGAGGGAUGUGUAUATT against Psmb1,-2.54 (active)
19,GAUUUGGUGUCUGCCGAGATT against Prrt1,1.73
